Experimental data published in PubChem BioAssay AID1159580 (chemical genetic matrix, 2015).
Out of some 5,500 compounds screened, about 2,000 (36%) were called active. Inconclusive results (about 18%) are left out. Cut-off read from the data, not from the text of the source: active = normalized growth mostly below about 0.91 (no sharp cut-off); inconclusive = no clear call, values can overlap the other calls; inactive = mostly above about 0.92. The list shows a part of the results.

Test: chemical genetic growth profiling, strain panel (AID 1159580);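 note: tested at 20 µM; growth read once vehicle control cultures reached saturation at 30 °C; 1 = growth at the plate median or of vehicle wells; lower values mean less growth of the strain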
Details: S. cerevisiae deletion strains, growth OD

Measured: normalized growth

CC1=NS(=O)(=O)c2cc(Cl)ccc2N1
inactive: locus YAL021C, strain ccr4, stronger effect = lower value 0.919 | locus YAL026C, strain drs2, stronger effect = lower value 0.972 | locus YAL030W, strain snc1, stronger effect = lower value 0.987 | locus YAL040C, strain CLN3, stronger effect = lower value 1 | locus YBL061C, strain skt5, stronger effect = lower value 0.984 | locus YBR009C, strain hhf1, stronger effect = lower value 0.984 | locus YBR023C, strain chs3, stronger effect = lower value 0.971 | locus YBR171W, strain sec66, stronger effect = lower value 0.972 | locus YBR231C, strain swc5, stronger effect = lower value 0.995 | locus YBR279W, strain paf1, stronger effect = lower value 0.952 | locus YCL011C, strain gbp2, stronger effect = lower value 0.985 | locus YCL016C, strain dcc1, stronger effect = lower value 0.976 | locus YCL061C, strain MRC1 (second series), stronger effect = lower value 0.995 | locus YCL069W, strain vba3, stronger effect = lower value 0.967 | locus YCR088W, strain abp1, stronger effect = lower value 0.971 | locus YDL005C, strain med2, stronger effect = lower value 0.972 | locus YDL040C, strain nat1, stronger effect = lower value 0.958 | locus YDR001C, strain nth1, stronger effect = lower value 0.967 | locus YDR069C, strain doa4, stronger effect = lower value 0.937 | locus YDR137W, strain rgp1, stronger effect = lower value 0.957 | locus YDR150W, strain NUM1, stronger effect = lower value 1.01 | locus YDR159W, strain sac3, stronger effect = lower value 0.936 | locus YDR195W, strain ref2 0.899 | locus YDR297W, strain sur2, stronger effect = lower value 0.974 | locus YDR334W, strain swr1, stronger effect = lower value 0.936 | locus YDR335W, strain msn5, stronger effect = lower value 0.971 | locus YDR363W, strain ESC2, stronger effect = lower value 0.973 | locus YDR392W, strain spt3, stronger effect = lower value 0.971 | locus YEL003W, strain gim4, stronger effect = lower value 0.984 | locus YEL037C, strain rad23, stronger effect = lower value 0.944 | locus YEL061C, strain CIN8 (second series), stronger effect = lower value 0.972 | locus YER002W, strain NOP16, stronger effect = lower value 0.999 | locus YER015W, strain faa2, stronger effect = lower value 0.971 | locus YER016W, strain bim1, stronger effect = lower value 0.963 | locus YER111C, strain swi4, stronger effect = lower value 0.99 | locus YER155C, strain BEM2 (second series), stronger effect = lower value 0.994 | locus YFR010W, strain ubp6, stronger effect = lower value 0.946 | locus YGL167C, strain pmr1, stronger effect = lower value 0.95 | locus YGL173C, strain kem1, stronger effect = lower value 0.995 | locus YGL227W, strain vid30, stronger effect = lower value 0.967 | locus YGL240W, strain doc1, stronger effect = lower value 0.953 | locus YGL253W, strain hxk2, stronger effect = lower value 0.951 | locus YGR078C, strain PAC10, stronger effect = lower value 1.01 | locus YHR013C, strain ard1, stronger effect = lower value 0.925 | locus YHR027C, strain rpn1, stronger effect = lower value 0.977 | locus YHR030C, strain SLT2, stronger effect = lower value 0.96 | locus YHR079C, strain IRE1, stronger effect = lower value 0.969 | locus YHR142W, strain chs7, stronger effect = lower value 0.948 | locus YJL092W, strain hpr5, stronger effect = lower value 0.986 | locus YJL095W, strain BCK1 (second series), stronger effect = lower value 0.961 | locus YJL095W, strain BCK1, stronger effect = lower value 0.974 | locus YJL115W, strain asf1, stronger effect = lower value 0.948 | locus YJL129C, strain trk1, stronger effect = lower value 0.975 | locus YJL154C, strain vps35, stronger effect = lower value 0.989 | locus YJL164C, strain tpk1, stronger effect = lower value 0.977 | locus YJL166W, strain qcr8, stronger effect = lower value 0.963 | locus YJL187C, strain SWE1, stronger effect = lower value 0.979 | locus YJR066W, strain TOR1, stronger effect = lower value 0.948 | locus YJR075W, strain HOC1, stronger effect = lower value 0.991 | locus YKL160W, strain elf1, stronger effect = lower value 0.981 | locus YKR026C, strain gcn3, stronger effect = lower value 0.958 | locus YKR091W, strain srl3, stronger effect = lower value 0.969 | locus YLL001W, strain dnm1, stronger effect = lower value 0.969 | locus YLL026W, stronger effect = lower value 0.985 | locus YLL041C, strain sdh2, stronger effect = lower value 0.981 | locus YLR027C, strain aat2, stronger effect = lower value 0.975 | locus YLR113W, strain HOG1, stronger effect = lower value 0.951 | locus YLR221C, strain rsa3, stronger effect = lower value 0.986 | locus YLR258W, strain gsy2, stronger effect = lower value 0.971 | locus YLR262C, strain YPT6 (second series), stronger effect = lower value 0.961 | locus YLR320W, strain mms22, stronger effect = lower value 0.971 | locus YLR342W, strain FKS1, stronger effect = lower value 0.992 | locus YLR357W, strain rsc2, stronger effect = lower value 0.944 | locus YLR370C, strain arc18, stronger effect = lower value 0.963 | locus YLR384C, strain iki3, stronger effect = lower value 0.984 | locus YML120C, strain ndi1, stronger effect = lower value 0.98 | locus YMR058W, strain fet3, stronger effect = lower value 0.97 | locus YMR125W, strain sto1, stronger effect = lower value 0.955 | locus YMR129W, stronger effect = lower value 0.955 | locus YMR205C, strain PFK2, stronger effect = lower value 0.966 | locus YMR231W, strain pep5, stronger effect = lower value 0.963 | locus YMR307W, strain GAS1, stronger effect = lower value 0.993 | locus YNL071W, strain lat1, stronger effect = lower value 0.949 | locus YNL175C, strain NOP13, stronger effect = lower value 1 | locus YNL183C, strain NPR1, stronger effect = lower value 0.906 | locus YNL197C, strain WHI3, stronger effect = lower value 0.996 | locus YNL209W, strain ssb2, stronger effect = lower value 0.979 | locus YNL224C, strain SQS1, stronger effect = lower value 1 | locus YNL248C, strain rpa49, stronger effect = lower value 0.998 | locus YNL322C, strain KRE1 (second series), stronger effect = lower value 0.966 | locus YNL322C, strain KRE1, stronger effect = lower value 0.953 | locus YNR049C, strain mso1, stronger effect = lower value 0.974 | locus YOR001W, strain rrp6, stronger effect = lower value 0.958 | locus YOR070C, strain gyp1, stronger effect = lower value 0.99 | locus YOR080W, strain dia2, stronger effect = lower value 0.942 | locus YOR083W, strain WHI5 (second series), stronger effect = lower value 1.02 | locus YOR083W, strain WHI5, stronger effect = lower value 0.958 | locus YOR106W, strain vam3, stronger effect = lower value 0.983 | locus YOR231W, strain MKK1, stronger effect = lower value 0.978 | locus YOR265W, strain rbl2, stronger effect = lower value 0.975 | locus YOR270C, strain vph1, stronger effect = lower value 0.888 | locus YOR290C, strain snf2, stronger effect = lower value 0.965 | locus YPL051W, strain arl3, stronger effect = lower value 0.994 | locus YPL055C, strain LGE1, stronger effect = lower value 0.987 | locus YPL078C, strain atp4, stronger effect = lower value 0.985 | locus YPL106C, strain sse1, stronger effect = lower value 0.92 | locus YPL240C, strain hsp82, stronger effect = lower value 0.967 | locus YPL241C, strain CIN2, stronger effect = lower value 0.992 | locus YPL256C, strain CLN2, stronger effect = lower value 0.97
